# Shown is part of a subset that was picked to be rich in hits.
# HT1080 IDH1KD tx – HT-1080 IDH1 knockdown cell toxicity (counter line) | HT-1080 IDH1 knockdown viability, ATP luminescence, 48 h | Potency, µM (titrated, usually from 46.1 µM), without a hit: at the highest dose activity, negative = toxicity, hits mostly cytotoxic | 360,000 compounds, 2% hits | AID 686971;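 note: potency is the fitted concentration of half-maximal effect; 0% = DMSO wells and -100% = cell-free medium wells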
#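 Assay cells: HT-1080 with IDH1 knockdown, 750 per well, RPMI/5% FBS. Exposure: 48 h at 37 °C following 2 h pre-incubation. Read: CellTiter-Glo luminescence; fitted concentration-response, curve class assigned.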
# DT40 TDP1 CPT – growth inhibition of DT40 Tdp1-/-;hTDP1 cells with camptothecin (screen for TDP1 inhibitors); 420,000 compounds, 12% hits; Potency, µM (top dose mostly 46.2 µM), for inactives: at the highest dose activity change, negative = growth inhibition, hits mostly inhibitors; chicken DT40 Tdp1-/-;hTDP1 cells + 20 nM CPT, ATP luminescence, 48 h; note: potency is the fitted concentration of half-maximal effect; nearly all actives have a fitted effect of over 55% in size
#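 Cell growth measured by CellTiter-Glo luminescence after a minimum 48 h, 37 C compound exposure with 20 nM CPT in Tdp1-knockout DT40 cells stably expressing hTDP1, seeded 400/well; qHTS titration format.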
# ALOX12 inh – ALOX12 (human) lipoxygenase inhibition; 580,000 compounds, 1.1% hits; AID 1671190; purified 12hLO, xylenol orange hydroperoxide absorbance; Potency, µM (titrated, usually from 108 µM), inactives show top-dose activity change, negative = inhibition, hits mostly inhibitors; P18054; note: potency is the fitted concentration of half-maximal effect
# Target sequence (P18054 whole entry, looked up): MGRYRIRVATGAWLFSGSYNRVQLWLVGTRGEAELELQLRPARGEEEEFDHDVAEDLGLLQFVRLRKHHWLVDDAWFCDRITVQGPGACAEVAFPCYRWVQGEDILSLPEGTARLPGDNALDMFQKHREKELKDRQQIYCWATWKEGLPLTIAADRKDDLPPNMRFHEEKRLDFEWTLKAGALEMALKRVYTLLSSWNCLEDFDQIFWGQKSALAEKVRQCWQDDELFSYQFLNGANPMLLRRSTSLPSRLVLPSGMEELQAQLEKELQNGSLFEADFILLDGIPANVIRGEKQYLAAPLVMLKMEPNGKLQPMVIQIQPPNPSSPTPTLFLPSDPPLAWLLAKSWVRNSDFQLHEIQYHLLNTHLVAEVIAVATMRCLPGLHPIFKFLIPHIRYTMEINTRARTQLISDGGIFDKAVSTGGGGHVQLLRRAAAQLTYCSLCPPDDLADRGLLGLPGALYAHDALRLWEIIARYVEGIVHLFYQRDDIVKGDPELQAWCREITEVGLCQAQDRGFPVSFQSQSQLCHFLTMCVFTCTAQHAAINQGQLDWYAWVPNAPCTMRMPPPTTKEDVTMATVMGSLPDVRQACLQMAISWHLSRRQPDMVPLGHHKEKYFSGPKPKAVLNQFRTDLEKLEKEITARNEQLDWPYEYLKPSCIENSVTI
#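 Purified human 12hLO (150 nM final) in 25 mM Hepes, 0.01% Triton X-100, pH 7.0 was preincubated 15 min at room temperature with compound. Then 40 uM arachidonic acid was added, 30 min. Hydroperoxide was read by Fe-XO absorbance ratio 573/405 nm.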
# IL1B secr inh – blocks inflammasome-driven IL-1 beta release; THP-1 LPS/ATP IL-1B secretion, AlphaLISA, 16 h; stronger effect = lower value; activity change, % at 57.5 µM; 360,000 compounds, 4.7% hits; AID 743279; in the data active = activity change below about -50%; inconclusive = mostly about -30% to -49%
#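 THP-1 cells pretreated 1 hr with compounds (up to 57.5 uM final), then stimulated with LPS (250 ng/mL final) plus ATP (1.25 mM final); secreted IL-1B measured by AlphaLISA after 16 hr, decreased signal indicating inhibition.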
# HT1080-NT tox – kills 2HG-producing HT-1080-NT fibrosarcoma cells; HT-1080-NT fibrosarcoma viability, CellTiter-Glo ATP luminescence, 48 h; Potency, µM (series often up to 46.1 µM), inactives show at the highest dose activity, negative = less viability, most hits filed as cytotoxic; 360,000 compounds, 1.6% hits;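 note: NT is the 2HG producing partner of a matched IDH1 knockdown line; potency is the fitted concentration of half-maximal effect; 0% = DMSO-treated cells and -100% = media-only wells without cells; nearly all actives have a fitted effect of over 55% in size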
#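 Compounds were tested in concentration-response format on HT-1080-NT cells for 48 hours at 37 degrees C. Cell viability came from CellTiter-Glo luminescence; curves were classified by r2, response magnitude and activity.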
# TDP1 cell noCPT – qHTS for Inhibitors of human tyrosyl-DNA phosphodiesterase 1 (TDP1): qHTS in cells in absence of CPT | DT40 Tdp1-/- hTDP1 cells, no CPT, ATP luminescence, 48 h | Potency, µM (doses to about 46.2 µM), for the others: at the highest dose activity change, negative = growth inhibition, actives largely listed as inhibitors | 420,000 compounds, 15% hits | AID 686978, 2013; note: potency is the fitted concentration of half-maximal effect; nearly all actives have a fitted effect of over 55% in size
#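 No-CPT arm: Tdp1-/-;hTDP1 DT40 cells (400/well) plus compounds, incubated ≥48 hr at 37 °C. Readout CellTiter-Glo luminescence.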
# An asterisk follows results filed as active; i = inactive; ? = inconclusive; nt = no result shown; [ ] = remark or other dose. Unless noted, calls come from the whole dose curve; as a rule, active = well fitted curve in the direction sought with a large enough effect; inconclusive = small, poorly fitted or top-dose-only effect, or another doubt; inactive = no such curve, though single readings can be large; an effect the other way counts as inactive or inconclusive. Unless noted, % is set by controls: 0 for no effect and ±100 for the full control effect.
SMILES,HT1080 IDH1KD tx,DT40 TDP1 CPT,ALOX12 inh,IL1B secr inh,HT1080-NT tox,TDP1 cell noCPT
O=[N+]([O-])c1ccc(C=C2c3ccccc3-c3ccccc32)cc1,nt,-24.1%,nt,nt,nt,17.8µM*
COc1ccc(OC)c(C2CCCN2Cc2nc(-c3ccccc3C)no2)c1 (stereo not drawn),nt,nt,90.7%,nt,nt,nt
CC1=CN2C(=N)/C(=C/c3ccc([N+](=O)[O-])o3)C(=O)N=C2S1,?,0.651µM*,44.7µM*,-104.2*,?,1.3µM*
O=C(c1cccnc1)N1CCN2C(=O)N(C3CCCCC3)C[C@H]2C1,nt,nt,-2.6%[176 µM],nt,nt,nt
CCCCNC1C(CC)C(CCC)C(C#N)(C#N)C1(C#N)C#N (stereo not drawn),?,13µM*,nt,-118.4*,?,8.2µM*
Nc1ccc(Cn2ccc3c4c(N)nc(N)nc4ccc32)cc1,0.0326µM*,?,?,-99.2*,0.517µM*,0.13µM*
COc1ccc(CNC(=O)c2sc(=O)n(Cc3cc(C(C)=O)ccc3OC)c2C)cc1,8.7%,23.1µM*,-2.4%,-8.5,2.9%,13µM*
CN(C1CCCCC1)S(=O)(=O)c1ccc(C(=O)Nc2sc3c(c2C(N)=O)CC(C)(C)NC3(C)C)cc1,-8.0%,?,-19.8%,25.7,?,?
CC(C)C(=O)NCCc1c[nH]c2ccccc12,1.3%,16.8%,-1.7%,0.0,0.9%,-16.5%
Cc1ccc(C2C(=O)c3ccccc3C2=O)cc1,9.3%,3.0%,-18.6%,6.5,18.2%,-12.1%
O=C(c1ccc(F)c(Cl)c1)N1CCC2(CC1)CN(C1CCC1)CC2CO (stereo not drawn),nt,nt,92.9%,nt,nt,nt
CCC(C)Sc1ccc([C@H]2N[C@@](Cc3ccccc3)(C(=O)OC)[C@H]3C(=O)N(CC)C(=O)[C@@H]23)cc1 (stereo partly drawn),-10.8%,?,-11.0%,-23.6,-15.5%,20.6µM*
CCOc1ccccc1OCCCOc1ccc([N+](=O)[O-])cc1Cl,-3.4%,-74.5%,-8.9%,-22.7,-1.5%,23.1µM*
Cc1cccn2c(=O)c(/C=C(\C#N)c3nc4ccccc4n3C)c(Oc3ccc(Cl)cc3)nc12,nt,?,-22.9%,nt,nt,8.2µM*
CC(C)Cn1cnc2c1c(=O)n(Cc1ccccc1C#N)c(=O)n2Cc1ccccc1,nt,nt,-23.8%,nt,nt,nt
O=C(CCN1CCCCO1)NC1CCCc2nc(-c3ccccc3)ncc21 (stereo not drawn),nt,nt,5.6%,nt,nt,nt
COc1ccccc1-c1[nH]ncc1CN1CCCN(S(=O)(=O)c2ccccc2)CCC(=O)NCC1,nt,nt,32.3%,nt,nt,nt
CCCCOc1ccc2cc(C(=O)N3CCC(C(N)=O)CC3)[nH]c2c1,nt,nt,11.7%,nt,nt,nt
CCn1c2c(c(=O)n3ncc(C(=O)Nc4cccc(Cl)c4C)c13)CN(Cc1ccc(OC)cc1)CC2,nt,20.6µM*,?,nt,nt,?
CCn1c(/C=C/c2ccccc2[N+](=O)[O-])nc2ccccc2c1=O,-6.4%,?,17.2%,13.6,-11.7%,?
CC(C)Cn1c(N)c(C(=O)COC(=O)c2ccccc2C(=O)c2ccccc2)c(=O)n(C)c1=O,-4.0%,16.4µM*,2.9%,11.1,-5.9%,9.2µM*
Cc1ccc(NCc2nnc(SCC(=O)Nc3cccc(O)c3)n2CC2CCCO2)c(C)c1 (stereo not drawn),-9.7%,?,-11.3%,-51.2*,0.6%,?
COCc1cccc(C(=O)NCC(O)c2ccccc2C(F)(F)F)c1 (stereo not drawn),nt,nt,-1.2%,nt,nt,nt
O=C(CCS(=O)(=O)c1ccc(Cl)cc1)Nc1nnc(-c2cccs2)o1,-16.7%,16.4µM*,-9.9%,-17.4,-28.2%,16.4µM*
CCCCCCn1c(=O)n2n(c1=O)C[C@]1(OC(=O)Nc3c(C)noc3C)CN(S(=O)(=O)c3ccc(C)cc3)C[C@]1(O)C2,-0.8%,?,?,1.4,-2.9%,20.6µM*
SMILES,HT1080 IDH1KD tx,DT40 TDP1 CPT,ALOX12 inh,IL1B secr inh,HT1080-NT tox,TDP1 cell noCPT
O=C(COc1ccccc1)N1CCN(C(=O)c2cccs2)CC1,-0.1%,-15.4%,0.0%,6.1,0.5%,-14.5%
CCN(c1ccccc1)S(=O)(=O)c1ccc(NC(=O)c2nc(SC(C)C)ncc2Cl)cc1,nt,20.6µM*,-17.2%,nt,nt,18.4µM*
CC1CCCN(C(=O)c2ccccc2CSc2nc3ccccc3o2)C1 (stereo not drawn),nt,nt,12.2%,nt,nt,nt
COc1ccc2[nH]c3c(c2c1)CCNC31CCN(C(=O)C2CCCC2)CC1,nt,nt,2.0%,nt,nt,nt
O=C(c1cncc(Br)c1)N1CCC(c2nc(C3CCOCC3)no2)CC1,nt,nt,7.7%,nt,nt,nt
Cc1cc(C(=O)NNC(=O)c2ccc(C(F)(F)F)cc2)no1,15.2%,3.8%,450.1%,nt,0.1%,-13.7%
COc1ccc(Cl)cc1Cn1c(C)c(C(=O)NCc2cccc(Cl)c2)sc1=O,-1.1%,14.6µM*,5.1%,0.0,-3.1%,?
Cc1ccc(C)c(C(C)NC(=O)C2CCCCC2)c1 (stereo not drawn),nt,nt,48.4%,nt,nt,nt
c1ccc(-c2cc(-c3nc4ccccc4[nH]3)c3ccccc3n2)cc1,?,?,-10.5%,-66.7*,-28.6%,?
C=CCNC(=O)C(=O)Nc1ccc2c(c1)N(S(=O)(=O)c1cccs1)CCC2,?,?,4.6%,10.6,-16.2%,23.1µM*
O=C(O)CCCNc1cc(N2CCN(C3CCCCC3)CC2)c2noc3c2c1C(=O)c1ccccc1-3,nt,-11.6%,-6.7%,nt,nt,1.2%
CC(=O)NCCc1ccccc1C,nt,nt,6.6%,nt,nt,nt
Cc1cc(OCCn2c(CNC(=O)c3ccco3)nc3ccccc32)ccc1Cl,nt,nt,20.9%,nt,nt,nt
CC(C)(C)CN1CCC2(CC1)Cc1ccccc1CNC2=O,nt,nt,0.7%[6.33 µM],nt,nt,nt
COc1cc(OC)cc(-c2c(-c3ccc(F)cc3)c3cc(-c4cnc(OC)nc4)ccc3n2C)c1,1.6%,16.4µM*,-7.1%,5.8,5.8%,13µM*
O=C(c1ccc(S(=O)(=O)N2CCCC2)cc1)N1CCN(c2cccc(Cl)c2)CC1,-3.9%,23.1µM*,0.0%,-25.7,-16.7%,18.4µM*
CCOC(=O)c1cc(N2CCCCC2)nc2ccccc12,3.6%,23.1µM*,-16.7%,4.6,8.7%,?
COc1cccc(-c2cc(C3CCN(S(=O)(=O)c4ccc(C#N)cc4)CC3)[nH]n2)c1,nt,nt,16.0%,nt,nt,nt
CC(C)(O)CCc1c(-c2ccc(O)cc2O)oc2c3c(cc(O)c2c1=O)OC(C)(C)C=C3,-14.8%,11.6µM*,44.7µM*,-13.6,-0.3%,16.4µM*
CCN1CCN(c2cc(C)c3cc(NC(=O)c4ccc(C)c(C)c4)ccc3n2)CC1,2.2%,?,25.1%,-6.7,-2.2%,18.4µM*
O=S(=O)(CCSc1ccc(Br)cc1)c1ccc(Cl)cc1,nt,nt,22.1%,nt,nt,nt
O=C(O)c1cc(N=Nc2c(O)ccc3ccccc23)cc(C(=O)O)c1,-8.1%,-24.2%,-4.1%,35.5,0.4%,-4.8%
CC(C)[C@H](NC(=O)[C@@H]1Cc2c([nH]c3ccccc23)C2c3ccccc3C(=O)N21)C(=O)NCC1CCCO1 (stereo partly drawn),-7.7%,?,-17.7%,-7.1,-0.2%,?
